Measured values: the supplement of paper PMC10849652
Targets with a hit are over-represented here; the source holds about 7,900 in all. About 0.6% of all pairs of compound and target were hits.

What follows are targets tested with C1=CC(=C(C=C1Cl)C2=NC3=NC=CN=C3C(=N2)NC4=CC=NC=C4)F (assay: log2 fold change, soluble protein after heating vs DMSO (PISA); higher = thermal stabilisation; K562 cells, 10 uM, 30 min; active = over 0.2 and 3.5 SD of the protein, either way, in both replicates (recomputed)).
How it was run: (§1)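 For each measurement, 10 μM compound was applied for 30 min to K562 cells at 2×10^6 cells/mL. Aliquots were heated for 3 min across 48°C-58°C, pooled, and extracted in PBS with 0.5% NP-40 at 4°C; the supernatant after 21,000xg for 90 min was soluble protein. This was quantified by TMTpro 16plex LC-MS/MS with channel sums equalised, and thermal stability was reported relative to control samples from duplicates, on a log2 fold-change scale.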

UniProt Q9Y5L4, sequence (Q9Y5L4 whole entry, looked up): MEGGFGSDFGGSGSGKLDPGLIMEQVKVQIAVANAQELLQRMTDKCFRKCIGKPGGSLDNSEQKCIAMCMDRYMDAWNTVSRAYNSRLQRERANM
UniProt O75663, sequence (O75663 whole entry, looked up): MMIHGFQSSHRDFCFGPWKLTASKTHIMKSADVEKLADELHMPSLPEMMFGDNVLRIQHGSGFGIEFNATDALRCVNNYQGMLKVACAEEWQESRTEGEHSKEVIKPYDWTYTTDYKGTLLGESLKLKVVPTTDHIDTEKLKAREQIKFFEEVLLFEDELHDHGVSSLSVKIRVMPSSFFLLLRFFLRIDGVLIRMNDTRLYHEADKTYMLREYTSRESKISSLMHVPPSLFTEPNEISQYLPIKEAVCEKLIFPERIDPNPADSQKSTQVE
UniProt Q9H5Q4, sequence (Q9H5Q4 whole entry, looked up): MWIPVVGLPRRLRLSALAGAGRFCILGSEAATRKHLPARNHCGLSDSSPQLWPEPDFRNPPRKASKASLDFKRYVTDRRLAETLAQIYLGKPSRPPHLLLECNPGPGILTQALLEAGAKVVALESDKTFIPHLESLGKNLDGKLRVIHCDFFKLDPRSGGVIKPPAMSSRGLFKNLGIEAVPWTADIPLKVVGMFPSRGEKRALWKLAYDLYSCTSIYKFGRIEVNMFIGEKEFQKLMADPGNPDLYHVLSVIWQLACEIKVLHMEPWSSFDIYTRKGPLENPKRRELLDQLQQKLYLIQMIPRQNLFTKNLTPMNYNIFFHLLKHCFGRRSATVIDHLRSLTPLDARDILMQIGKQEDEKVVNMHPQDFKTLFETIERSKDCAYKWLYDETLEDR
UniProt Q7L7X3, sequence (Q7L7X3 whole entry, looked up): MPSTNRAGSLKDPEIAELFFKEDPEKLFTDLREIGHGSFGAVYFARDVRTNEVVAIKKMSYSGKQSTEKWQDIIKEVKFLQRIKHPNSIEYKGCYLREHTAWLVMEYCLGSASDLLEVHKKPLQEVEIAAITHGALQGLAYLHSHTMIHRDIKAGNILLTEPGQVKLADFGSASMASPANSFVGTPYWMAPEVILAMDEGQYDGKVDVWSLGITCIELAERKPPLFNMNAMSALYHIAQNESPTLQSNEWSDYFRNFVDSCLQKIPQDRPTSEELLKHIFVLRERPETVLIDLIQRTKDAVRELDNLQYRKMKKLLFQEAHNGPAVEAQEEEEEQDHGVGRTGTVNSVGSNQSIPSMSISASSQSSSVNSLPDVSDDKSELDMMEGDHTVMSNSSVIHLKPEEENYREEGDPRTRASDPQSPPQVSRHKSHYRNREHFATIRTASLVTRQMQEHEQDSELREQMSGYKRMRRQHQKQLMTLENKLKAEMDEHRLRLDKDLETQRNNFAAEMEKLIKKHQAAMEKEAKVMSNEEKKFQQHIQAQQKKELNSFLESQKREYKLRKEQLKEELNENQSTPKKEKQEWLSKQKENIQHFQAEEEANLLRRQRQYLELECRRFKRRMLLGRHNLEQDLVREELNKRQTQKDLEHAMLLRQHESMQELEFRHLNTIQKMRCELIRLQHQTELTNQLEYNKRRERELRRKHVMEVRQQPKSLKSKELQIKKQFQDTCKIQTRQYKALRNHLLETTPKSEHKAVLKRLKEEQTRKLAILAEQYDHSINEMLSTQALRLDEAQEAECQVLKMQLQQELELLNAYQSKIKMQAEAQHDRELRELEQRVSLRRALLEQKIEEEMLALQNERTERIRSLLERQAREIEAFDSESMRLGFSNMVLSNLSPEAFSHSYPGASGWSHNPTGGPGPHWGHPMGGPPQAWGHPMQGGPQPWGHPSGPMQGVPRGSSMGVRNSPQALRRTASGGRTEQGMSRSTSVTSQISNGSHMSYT
UniProt O60264, sequence (O60264 whole entry, looked up): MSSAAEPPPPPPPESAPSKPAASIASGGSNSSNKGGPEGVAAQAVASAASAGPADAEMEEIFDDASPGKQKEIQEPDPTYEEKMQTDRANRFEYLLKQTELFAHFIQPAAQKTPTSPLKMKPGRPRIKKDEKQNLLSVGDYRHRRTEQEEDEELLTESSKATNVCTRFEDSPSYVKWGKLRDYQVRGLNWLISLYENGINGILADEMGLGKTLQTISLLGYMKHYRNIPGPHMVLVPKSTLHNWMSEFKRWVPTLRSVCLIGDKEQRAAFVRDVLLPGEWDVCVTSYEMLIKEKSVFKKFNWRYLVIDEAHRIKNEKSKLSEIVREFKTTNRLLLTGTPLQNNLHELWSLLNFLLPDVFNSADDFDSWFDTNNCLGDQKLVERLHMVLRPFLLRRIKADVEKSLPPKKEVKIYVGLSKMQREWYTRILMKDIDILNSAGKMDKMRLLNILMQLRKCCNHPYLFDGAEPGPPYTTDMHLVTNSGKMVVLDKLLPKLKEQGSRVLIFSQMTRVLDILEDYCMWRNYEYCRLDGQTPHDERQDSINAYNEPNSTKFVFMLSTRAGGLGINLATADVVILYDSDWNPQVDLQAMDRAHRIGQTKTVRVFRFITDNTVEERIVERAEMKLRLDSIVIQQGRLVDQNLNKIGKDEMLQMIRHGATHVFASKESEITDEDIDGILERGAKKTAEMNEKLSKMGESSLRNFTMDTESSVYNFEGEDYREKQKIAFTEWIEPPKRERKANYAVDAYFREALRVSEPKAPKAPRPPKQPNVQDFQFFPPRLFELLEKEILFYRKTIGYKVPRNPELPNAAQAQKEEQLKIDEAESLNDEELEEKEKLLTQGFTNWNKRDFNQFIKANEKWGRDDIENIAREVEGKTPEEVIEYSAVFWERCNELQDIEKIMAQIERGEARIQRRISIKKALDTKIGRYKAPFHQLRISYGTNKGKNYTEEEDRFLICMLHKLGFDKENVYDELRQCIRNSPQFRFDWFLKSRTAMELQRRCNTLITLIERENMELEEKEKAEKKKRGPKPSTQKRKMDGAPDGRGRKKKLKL
UniProt Q9NUY8, sequence (Q9NUY8 whole entry, looked up): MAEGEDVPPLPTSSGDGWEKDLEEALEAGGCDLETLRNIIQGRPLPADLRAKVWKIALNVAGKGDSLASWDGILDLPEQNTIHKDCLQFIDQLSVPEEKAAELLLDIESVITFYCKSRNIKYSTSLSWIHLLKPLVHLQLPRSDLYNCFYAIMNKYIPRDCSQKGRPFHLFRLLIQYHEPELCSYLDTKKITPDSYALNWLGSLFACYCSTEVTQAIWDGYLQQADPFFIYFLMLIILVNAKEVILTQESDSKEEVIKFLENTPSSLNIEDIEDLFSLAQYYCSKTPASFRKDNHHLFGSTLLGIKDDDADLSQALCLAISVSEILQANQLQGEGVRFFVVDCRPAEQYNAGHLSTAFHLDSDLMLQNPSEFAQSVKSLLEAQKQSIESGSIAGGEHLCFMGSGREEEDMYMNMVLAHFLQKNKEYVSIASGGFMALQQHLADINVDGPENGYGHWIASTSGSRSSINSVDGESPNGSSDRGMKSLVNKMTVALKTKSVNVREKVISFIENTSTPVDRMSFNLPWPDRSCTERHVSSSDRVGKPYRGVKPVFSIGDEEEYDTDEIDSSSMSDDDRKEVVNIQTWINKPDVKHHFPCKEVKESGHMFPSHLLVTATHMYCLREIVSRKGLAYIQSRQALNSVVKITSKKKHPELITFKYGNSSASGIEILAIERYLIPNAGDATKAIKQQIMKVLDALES
UniProt Q9BW92, sequence (Q9BW92 whole entry, looked up): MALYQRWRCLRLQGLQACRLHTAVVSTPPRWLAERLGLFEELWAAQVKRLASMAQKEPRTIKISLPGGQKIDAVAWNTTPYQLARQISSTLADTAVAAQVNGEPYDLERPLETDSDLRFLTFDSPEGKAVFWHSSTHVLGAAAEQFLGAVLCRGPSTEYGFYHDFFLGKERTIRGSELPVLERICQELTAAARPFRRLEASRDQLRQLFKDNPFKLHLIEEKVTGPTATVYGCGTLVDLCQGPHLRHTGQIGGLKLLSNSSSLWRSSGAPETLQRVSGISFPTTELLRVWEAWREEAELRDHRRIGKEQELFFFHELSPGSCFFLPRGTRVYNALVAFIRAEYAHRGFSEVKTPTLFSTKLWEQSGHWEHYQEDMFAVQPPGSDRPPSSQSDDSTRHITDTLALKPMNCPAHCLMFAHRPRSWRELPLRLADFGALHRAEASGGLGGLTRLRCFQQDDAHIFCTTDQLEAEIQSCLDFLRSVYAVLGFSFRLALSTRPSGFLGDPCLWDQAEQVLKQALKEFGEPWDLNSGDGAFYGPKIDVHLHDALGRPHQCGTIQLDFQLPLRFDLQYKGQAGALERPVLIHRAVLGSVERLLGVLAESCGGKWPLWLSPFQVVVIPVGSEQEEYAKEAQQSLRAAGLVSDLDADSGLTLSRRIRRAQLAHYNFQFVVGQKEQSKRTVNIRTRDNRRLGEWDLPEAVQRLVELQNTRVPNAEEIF
UniProt P30626, sequence (P30626 whole entry, looked up): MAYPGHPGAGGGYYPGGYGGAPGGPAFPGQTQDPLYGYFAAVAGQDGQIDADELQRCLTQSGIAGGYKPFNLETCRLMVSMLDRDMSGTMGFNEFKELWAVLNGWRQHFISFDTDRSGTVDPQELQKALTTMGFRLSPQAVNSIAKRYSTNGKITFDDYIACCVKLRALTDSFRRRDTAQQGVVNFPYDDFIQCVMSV
UniProt Q9NYB0, sequence (Q9NYB0 whole entry, looked up): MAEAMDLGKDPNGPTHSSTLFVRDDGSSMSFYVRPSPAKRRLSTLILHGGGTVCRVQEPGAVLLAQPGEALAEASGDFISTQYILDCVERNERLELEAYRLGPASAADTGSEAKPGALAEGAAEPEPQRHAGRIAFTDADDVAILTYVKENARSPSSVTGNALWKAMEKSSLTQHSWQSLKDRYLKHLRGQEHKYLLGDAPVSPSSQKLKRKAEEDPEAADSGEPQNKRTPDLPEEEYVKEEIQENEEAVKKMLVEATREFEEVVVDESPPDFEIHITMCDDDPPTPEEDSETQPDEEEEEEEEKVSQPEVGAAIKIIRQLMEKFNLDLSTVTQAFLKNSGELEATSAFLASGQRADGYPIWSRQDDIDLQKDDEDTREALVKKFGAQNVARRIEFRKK
UniProt O60493, sequence (O60493 whole entry, looked up): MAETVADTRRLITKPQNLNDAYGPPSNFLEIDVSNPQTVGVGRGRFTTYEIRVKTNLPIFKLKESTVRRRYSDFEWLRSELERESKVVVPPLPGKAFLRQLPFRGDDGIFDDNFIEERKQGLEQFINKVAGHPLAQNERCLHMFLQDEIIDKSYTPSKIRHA

log2 fold change, inactive:
TBC1D23 (UniProt Q9NUY8) 0.047
TFB2M (UniProt Q9H5Q4) 0.037
TGFBRAP1 (UniProt Q8WUH2) -0.046
SNX9 (UniProt Q9Y5X1) -0.004
THRAP3 (UniProt Q9Y2W1) -0.071
SRRM2 (UniProt Q9UQ35) -0.136
SSX2 (UniProt Q16385) -0.023
SMAP (UniProt O00193) 0.119
SMARCA5 (UniProt O60264) -0.058
SPAG9 (UniProt O60271) 0.034
SURF1 (UniProt Q15526) 0.051
TANGO6 (UniProt Q9C0B7) -0.003
SYNE1 (UniProt Q8NF91) 0.07
STAM2 (UniProt O75886) 0.036
SRSF2 (UniProt Q01130) -0.13
SMAD9 (UniProt O15198) 0.101
SPPL2B (UniProt Q8TCT7) -0.039
SUOX (UniProt P51687) 0.046
SPART (UniProt Q8N0X7) 0.057
TLK1 (UniProt Q9UKI8) 0.041
STXBP5 (UniProt Q5T5C0) 0.097
TCOF1 isoform 4 (UniProt Q13428) -0.005
TERF2IP (UniProt Q9NYB0) -0.016
TARS2 (UniProt Q9BW92) 0.021
TM9SF2 (UniProt Q99805) 0.037
TIPRL (UniProt O75663) 0.031
SREK1 isoform 2 (UniProt Q8WXA9) -0.019
SNX3 (UniProt O60493) -0.056
STXBP2 isoform 3 (UniProt Q15833) -0.109
SMPD4 isoform 4 (UniProt Q9NXE4) -0.034
TIMM13 (UniProt Q9Y5L4) 0.315
SPTBN1 (UniProt Q01082) -0.065
SUN2 (UniProt Q9UH99) -0.031
TAOK1 (UniProt Q7L7X3) -0.027
SMARCE1 (UniProt Q969G3) 0.017
SRI (UniProt P30626) 0.322
SNRPB2 (UniProt P08579) -0.01

Each target was assayed with C1=CC(=CC=C1C2=NC3=C(N2)C=C(C=C3)C(=O)N)OC4=CC=C(C=C4)Cl in the same assay as above.
How it was run: as §1

log2 fold change, inactive:
TBC1D23 (UniProt Q9NUY8) 0.067
TFB2M (UniProt Q9H5Q4) -0.043
TGFBRAP1 (UniProt Q8WUH2) -0.119
SNX9 (UniProt Q9Y5X1) -0.024
THRAP3 (UniProt Q9Y2W1) 0.067
SRRM2 (UniProt Q9UQ35) 0.07
SSX2 (UniProt Q16385) 0.038
SMAP (UniProt O00193) 0.017
SMARCA5 (UniProt O60264) 0.005
SPAG9 (UniProt O60271) -0.016
SURF1 (UniProt Q15526) -0.026
TANGO6 (UniProt Q9C0B7) -0.026
SYNE1 (UniProt Q8NF91) -0.132
STAM2 (UniProt O75886) -0.031
SRSF2 (UniProt Q01130) 0.02
SMAD9 (UniProt O15198) -0.055
SPPL2B (UniProt Q8TCT7) 0.044
SUOX (UniProt P51687) -0.01
SPART (UniProt Q8N0X7) 0.008
TLK1 (UniProt Q9UKI8) -0.012
STXBP5 (UniProt Q5T5C0) 0.018
TCOF1 isoform 4 (UniProt Q13428) -0.008
TERF2IP (UniProt Q9NYB0) -0.003
TARS2 (UniProt Q9BW92) 0.003
TM9SF2 (UniProt Q99805) -0.006
TIPRL (UniProt O75663) 0.009
SREK1 isoform 2 (UniProt Q8WXA9) 0.12
SNX3 (UniProt O60493) -0.052
STXBP2 isoform 3 (UniProt Q15833) -0.049
SMPD4 isoform 4 (UniProt Q9NXE4) 0.005
TIMM13 (UniProt Q9Y5L4) 0
SPTBN1 (UniProt Q01082) 0.011
SUN2 (UniProt Q9UH99) -0.004
TAOK1 (UniProt Q7L7X3) 0.09
SMARCE1 (UniProt Q969G3) 0
SRI (UniProt P30626) 0.025
SNRPB2 (UniProt P08579) -0.019
